Screening data from PubChem BioAssay.
This is a sample that favours compounds with a hit; in the whole collection about 7.5% have one here.
SMN2 splice enh – qHTS Assay for Enhancers of SMN2 Splice Variant Expression; HEK293 SMN2-luciferase splicing reporter, luminescence, 30-36 h; 210,000 compounds, 2.8% hits; Potency, µM (highest dose often 46.1 µM), inactives show top-dose activity change, positive = activation, actives largely listed as activators; AID 1458, 2008; also: % of control where 0% means no effect; nearly all actives have a fitted effect of over 55% in size
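qHTS luciferase splicing reporter: luminescence rises when SMN2 exon 7 is included in transfected HEK293 cells. Compound exposure lasted 30-36 h at 37C, with 4.5 mM final sodium butyrate as control, followed by a ONE-Glo read.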
Rab9 prom act – qHTS Assay for Rab9 Promoter Activators | 320,000 compounds, 2.8% hits | Potency, µM (titrated, usually from 9.22 µM), for inactives: at the top dose activation, negative = inhibition, hits mostly activators | Huh7 Rab9 promoter-luciferase reporter, luminescence, 24 h; also: % of control where 0% means no effect; nearly all actives have a fitted effect of over 60% in size
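Luciferase signal after 10 min detection reagent at ambient indicates Rab9 promoter upregulation; stably transfected Huh7 cells were treated 24 h with compound in DMSO at 37 °C, 5% CO2.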
ELG1 genotox – qHTS screen for small molecules that induce genotoxicity in human embryonic kidney (HEK293T) cells expressing luciferase-tagged ELG1; HEK293T ELG1-luciferase reporter, luminescence, 16 h; Potency, µM (series often up to 46 µM), for the others: at the top dose activity change, positive = activation, usual class: activators; 330,000 compounds, 1.3% hits; also: % of control where 0% means no effect; nearly all actives have a fitted effect of over 60% in size
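Reporter readout depends on ELG1 protein level, which increases with genetic stress. After 16 hr compound exposure at 37 °C, luciferase activity was quantified using ONE-Glo.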
NPC1 promoter act – qHTS Assay for NPC1 Promoter Activators | Huh7 NPC1 promoter luciferase reporter, 24 h | Potency, µM (doses to about 9.22 µM), for inactives: at the top dose activation, usual class: activators | 320,000 compounds, 2.4% hits | AID 485313, 2010; also: % of control where 0% means no effect; nearly all actives have a fitted effect of over 60% in size
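Luminescence read-out of NPC1 promoter-driven luciferase in stably transfected Huh7 cells; compounds delivered in DMSO and left 24 h at 37C, 5% CO2, qHTS titration format.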
Luc counter – Counterscreen for Luciferase (Kinase-Glo TM) Inhibition; Luciferin 4-monooxygenase (Photuris pensylvanica), Q27757; 200,000 compounds, 0.28% hits; AID 1379, 2008; Potency, µM (highest dose often 38.3 µM), inactives show at the highest dose activity change, negative = inhibition, usual class: inhibitors; Kinase-Glo luciferase, ATP luminescence, 8 min; also: % is scaled to controls: 0 for no effect and ±100 for the full control effect; nearly all actives have a fitted effect of over 60% in size
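Substrate mix (final 50 mM imidazole pH 7.2, 50 mM KCl, 7 mM MgCl2, 10 uM ATP, 0.01% Tween 20, 0.05% BSA) plus pin-tool compound, then Kinase-Glo detection mix; 8 min ambient, luminescence read.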
FLuc modulator – qHTS profiling assay for firefly luciferase inhibitor/activator using purifed enzyme and Km concentrations of substrates (counterscreen for miR-21 project) | purified FLuc, Km substrates, luminescence inhibition | Luciferin 4-monooxygenase (Photinus pyralis), P08659 | Potency, µM (highest dose often 57.5 µM), inactives show at the highest dose activity change, negative = inhibition, hits mostly inhibitors | 360,000 compounds, 6.9% hits;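 also: plate controls were vehicle for no effect and reference inhibitor for full effect; nearly all actives have a fitted effect of over 55% in size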
Target sequence (P08659 whole entry, looked up): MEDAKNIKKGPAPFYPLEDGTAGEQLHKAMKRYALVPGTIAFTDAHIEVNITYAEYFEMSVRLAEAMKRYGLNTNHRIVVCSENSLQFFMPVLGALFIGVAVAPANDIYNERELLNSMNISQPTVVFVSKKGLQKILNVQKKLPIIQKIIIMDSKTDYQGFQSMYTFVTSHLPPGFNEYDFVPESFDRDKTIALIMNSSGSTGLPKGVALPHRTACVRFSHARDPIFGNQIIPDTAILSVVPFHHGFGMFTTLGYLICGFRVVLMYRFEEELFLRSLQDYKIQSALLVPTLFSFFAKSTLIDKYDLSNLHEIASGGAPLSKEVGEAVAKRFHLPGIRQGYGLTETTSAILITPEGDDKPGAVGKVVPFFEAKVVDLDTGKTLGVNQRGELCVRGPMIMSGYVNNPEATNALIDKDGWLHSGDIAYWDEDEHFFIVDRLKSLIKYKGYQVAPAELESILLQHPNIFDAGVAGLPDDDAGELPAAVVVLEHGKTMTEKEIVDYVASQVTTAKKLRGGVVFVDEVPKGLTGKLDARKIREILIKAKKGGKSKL
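Purified P. pyralis luciferase, 10 nM final, with Km-level 10 uM D-luciferin and 10 uM ATP in 50 mM Tris acetate pH 7.5, 10 mM Mg acetate, 0.01% Tween-20, 0.05% BSA; 6-point qHTS titration about 60 µM downward; luminescence read.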
Starred values were filed as active, the others as inactive; ? = inconclusive; nt = no result shown; [ ] = dose if it differs, or a comment. Calls follow the shape of the dose curve; as a rule, active = well fitted curve in the direction sought with a large enough effect; inconclusive = small, poorly fitted or top-dose-only effect, or another doubt; inactive = no such curve, though single readings can be large; an effect the other way counts as inactive or inconclusive. Potency is read from the fitted curve at half-maximal effect.

SMILES	SMN2 splice enh	Rab9 prom act	ELG1 genotox	NPC1 promoter act	Luc counter	FLuc modulator
Cc1ccc(-c2cc(C(=O)N3CCC(C)CC3)c3ccccc3n2)cc1	nt	7%	-5%	3%	nt	4.3µM*
CCCn1nnc(NC(=O)c2cccc(Cl)c2)n1	?	22%	6%	28%	-7%	-17%
COc1ccc2[nH]c(=O)c3c(c2c1)OC(C)(C)C=C3	12%	-3%	-6%	18%	-2%	1%
CCn1c(SCC(=O)N2CCN(C(=O)c3ccco3)CC2)nnc1C(C)C	nt	-9%	0%	2%	1%	-2%
Nc1nc(-c2ccc3c(c2)CCCC3)cs1	11µM*	2.8µM*	?	2.2µM*	-17%	2.1µM*
CCOc1ccc(C(=O)NCC(=O)OCc2nnc(-c3ccccc3)o2)cc1OCC	nt	1%	3%	0%	nt	0%
O=c1[nH]c2ccc(NCc3ccccc3F)cc2[nH]1	-19%	nt	nt	nt	nt	1%
Cc1cccc(NC(=O)CCN2C(=O)c3ccccc3C2=O)c1	nt	-6%	-2%	2%	nt	-11%
O=C(COc1ccc(F)cc1)c1c(O)cc(O)cc1O	nt	?	?	?	nt	8.5µM*
O=C(NNc1nc(-c2ccccc2)cs1)c1ccco1	23%	0%	11%	3%	0%	?
Cc1ccc(-c2nn(-c3ccccc3)cc2CO)o1	8.9µM*	?	?	?	1%	12µM*
O=C(O)Cc1ccc(NC(=O)Nc2ccc3c(c2)OCO3)cc1	nt	?	?	26%	nt	9.5µM*
O=C(CCCCCN1C(=O)c2ccccc2C1=O)Nc1ccc2c(c1)OCCO2	2%	-1%	0%	7%	-2%	?
Cc1cccc(NC(=O)Cn2c(=O)n(Cc3nc(-c4ccccc4)no3)c(=O)c3ccccc32)c1	nt	nt	nt	nt	nt	-10%
O=C(Nc1ccc(OCc2ccccc2)cc1)c1cccs1	nt	4.5µM*	?	2.8µM*	nt	17µM*
CCc1cc(=O)oc2cc(OC(=O)c3ccco3)ccc12	nt	0%	1%	2%	nt	-9%
CC(Cn1cncn1)C(=O)N1CCN(S(=O)(=O)c2ccccc2)CC1 (stereo unspecified)	nt	-5%	-3%	-7%	nt	-1%
CC(=O)c1cccc(-n2c(=O)c3c4c(sc3n(CC(=O)c3ccc(Cl)cc3)c2=O)CN(C(C)=O)CC4)c1	-3%	nt	nt	nt	nt	0%
Cc1ccc(NC(=S)c2nc3ccccc3s2)cc1	?	2.8µM*	10%	1.3µM*	-7%	0.95µM*
Cc1cc(C)c2c(N)c(C(=O)c3ccc(Br)cc3)oc2n1	nt	0%	-3%	-1%	nt	?
COc1ccc(-c2nnc(SCC(=O)Oc3ccc(C)cc3)o2)cc1	8%	0%	0%	0%	0%	?
O=C(O)COCC(=O)Nc1ccc2c(c1)ncn2CCc1ccccc1	nt	-8%	-1%	0%	nt	3%
CCOC(=O)c1cnc2c(ccc3ccccc32)c1NCCCN(C)C	nt	5%	?	-4%	nt	7.6µM*
Cc1cc(C)c(-c2csc(NC(=O)C3=NN(c4ccccc4)C(=O)CC3)n2)c(C)c1	nt	-17%	0%	-11%	nt	1%
COc1ccc(C(=O)OCCN2CCN(C3=NS(=O)(=O)c4ccccc43)CC2)cc1OC	nt	5%	-1%	-2%	nt	1%
SMILES	SMN2 splice enh	Rab9 prom act	ELG1 genotox	NPC1 promoter act	Luc counter	FLuc modulator
O=C(CSc1nncc2ccccc12)Nc1cccc(C(=O)O)c1	nt	21%	?	22%	nt	11µM*
Cc1ccccc1OCC(=O)Nc1ccccc1OCc1cc(=O)n2ccccc2n1	nt	nt	nt	nt	nt	11µM*
O=C(Nc1ccc(N2CCCC2)cc1)c1ccc(Br)o1	?	0.35µM*	?	0.5µM*	-17%	11µM*
Cc1ccc2c(c1)/C(=N/OC(=O)c1ccc(F)cc1)CCS2	6%	2%	-3%	-2%	-7%	6µM*
OC1CCCN(c2c3c(nc4cc(-c5cccc(F)c5)nn24)CCCC3)C1 (stereo unspecified)	11µM*	?	?	?	4%	?
Cc1ccc(/C=N/n2c(-c3ccco3)n[nH]c2=S)cc1	nt	-5%	0%	-1%	nt	0%
Cc1ccc(C(=O)Nc2ccc3ccccc3c2)cc1	nt	0.22µM*	0.29µM*	0.1µM*	nt	0.076µM*
O=C(O)CCc1ccc(-c2ccc(Br)cc2)o1	5%	5%	4%	11%	-1%	15µM*
Cc1ccc2nc(-c3ccccc3N)[nH]c2c1	7.1µM*	0.5µM*	1.2µM*	1.1µM*	-30%	0.76µM*
O=C(Nc1c(C(=O)O)oc2ccccc12)c1ccc(C(F)(F)F)cc1	nt	nt	nt	nt	nt	9.5µM*
O=C(Nc1cccc([N+](=O)[O-])c1)c1[nH]ncc1Cl	11µM*	4µM*	?	3.2µM*	-8%	17µM*
Cc1cc(C(=O)COC(=O)c2cccc(S(=O)(=O)N(C)C)c2)c(C)n1CC1CCCO1 (stereo unspecified)	nt	3.5µM*	10%	?	nt	0.95µM*
CCCCn1nnc(NC(=O)c2ccc(-c3cccc(Cl)c3)o2)n1	-10%	11%	0%	14%	-2%	?
Cc1ccc(-c2nc(CCNC(=O)c3ccco3)cs2)cc1	nt	-2%	-9%	-10%	nt	17µM*
Cc1cc(/C=N/NC(=O)c2ccncc2)c(C)n1-c1ccccc1	?	?	?	23%	-1%	1.9µM*
Cc1ccc2nc(/C(C#N)=C/c3ccc(O)c(O)c3)[nH]c2c1	nt	?	?	-1%	nt	19µM*
Cc1ccc(C(=O)Oc2ccc(/C=C3\C(=N)N4N=C(N5CCOCC5)SC4=NC3=O)cc2)cc1	nt	?	23µM*	?	nt	?
Nc1nc2nc(-c3ccccc3)cc(=O)n2[nH]1	0%	17%	-7%	0%	-6%	12µM*
COc1ccccc1NC(=O)c1cc2c(=O)oc3ccc(C)cc3c2s1	18%	nt	nt	nt	nt	-1%
COc1ccccc1CNC(=O)c1ccc2c(c1)nc(C)n2-c1ccccc1OC	nt	nt	nt	nt	nt	6%
C[C@H]1COC(=O)[C@@H](CC(=O)OC(C)(C)C)C/C=C\C[C@H](CC(=O)NCCO)C(=O)N1	nt	nt	0%	nt	nt	nt
O=C(NCCc1ccc(Cl)cc1)c1cc(-c2ccccn2)nc2ccccc12	nt	8%	-1%[9.26 µM]	0%	nt	1%
